A selection: hits, their analogues and other compounds. The true share with any hit is near 1.8%.
GLP-1R inv ag: acts as inverse agonist at human GLP-1 receptor | HEK293 GLP-1R CRE-luciferase, luminescence, 24 h; GLP-1R form is constitutively active | Potency, µM (top dose mostly 38.3 µM), actives largely listed as inhibitors | hit rate 1.6% among 410,000 | AID 624417; note: nearly all actives have a fitted effect of over 55% in size
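Using stably transfected HEK293 (constitutively active GLP-1R, cAMP-luciferase reporter), compounds were incubated 24 hr and luciferase measured by luminescence.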
GLP-1R agonist: GLP-1 receptor (human) agonism | HEK293 GLP-1R CRE-luciferase, luminescence, 4-6 h; cells express a hypersensitive GLP-1R form | Potency, µM (highest dose often 45.6 µM), actives largely listed as activators | hit rate 0.007% among 380,000
GLP1R cytotox: cytotoxicity counter-screen for GLP-1 receptor inverse agonists; Potency, µM (doses to about 38.3 µM), hits mostly inhibitors; HEK293 cAMP-luciferase reporter cells, luminescence, 24 h; hit rate 0.13% among 410,000; AID 624418;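 note: loss of luciferase light is scored as toxicity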
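Here, cytotoxicity is scored as loss of luminescence. The MLSMR collection was tested on cells seeded in medium containing 10% Nu serum, with a 24 hr compound exposure preceded by 12 hours of culture.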
TRPML1 inh: blocks the human TRPML1 channel. hit rate 0.02% among 390,000. Q9GZU1. AID 624415. activity change, negative = inhibition, % (test concentration not listed). TRPML1-inducible cells, Ca2+ dye fluorescence, FDSS; hits give low values; inhibition of EC80 agonist-evoked calcium signal; in the data active = activity change below about -50%; inconclusive = between about -30% and that limit;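 note: stimulus is agonist 54-4 at its EC80 concentration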
Target sequence (Q9GZU1 whole entry, looked up): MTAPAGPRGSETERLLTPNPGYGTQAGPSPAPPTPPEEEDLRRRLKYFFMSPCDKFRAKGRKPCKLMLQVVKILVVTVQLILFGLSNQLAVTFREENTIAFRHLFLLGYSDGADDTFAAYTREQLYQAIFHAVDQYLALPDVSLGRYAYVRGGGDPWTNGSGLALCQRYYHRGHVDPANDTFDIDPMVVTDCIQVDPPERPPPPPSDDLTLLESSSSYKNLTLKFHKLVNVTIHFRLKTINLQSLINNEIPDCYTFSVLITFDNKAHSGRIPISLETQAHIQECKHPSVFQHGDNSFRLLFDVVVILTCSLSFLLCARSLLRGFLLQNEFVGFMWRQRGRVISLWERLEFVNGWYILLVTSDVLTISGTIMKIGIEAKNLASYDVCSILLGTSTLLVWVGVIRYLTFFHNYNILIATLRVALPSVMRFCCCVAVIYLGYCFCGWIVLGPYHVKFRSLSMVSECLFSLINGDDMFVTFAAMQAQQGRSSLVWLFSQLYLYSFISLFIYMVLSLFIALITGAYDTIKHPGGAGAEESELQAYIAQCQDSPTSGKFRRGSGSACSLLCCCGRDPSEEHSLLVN
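TRPML1-DL cells, Tet-induced overnight (~16 h, 37 °C) at 1,500 cells/well, were loaded with Ca8 no-wash dye plus quencher for 45-90 min at room temperature. Compounds were pinned during FDSS kinetic reading; agonist 54-4 at EC80 (4 uM final) then added.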
TRPML1 agonist: agonists of human TRPML1 channel; activation, % (concentration not given with the values); Q9GZU1; TRPML1-expressing cells, Ca2+ dye fluorescence, FDSS; hit rate 0.12% among 410,000; in the data active = activation above about 50%; inconclusive = mostly about 30% to 49%
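TRPML1-DL cells, Tet-induced overnight (~16 h, 37 degrees C), loaded 45-90 min at room temperature with Ca8 no-wash calcium dye plus quencher. FDSS fluorescence: 10 s baseline, compound pin-transfer, 110 s agonist read, then EC80 54-4 (4uM final) and 110 s antagonist read.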
Each line names hits and unclear results; the compound was inactive in the other large screens. Unless noted, calls come from the whole dose curve; as a rule, active = well fitted curve in the direction sought with a large enough effect; inconclusive = small, poorly fitted or top-dose-only effect, or another doubt; inactive = no such curve, though single readings can be large; an effect the other way counts as inactive or inconclusive.

Cc1c(C)c2c(c(C)c1OC(=O)CCC(=O)OCCO)CC[C@](C)(CCC[C@H](C)CCC[C@H](C)CCCC(C)C)O2	none (no result: GLP-1R inv ag, GLP1R cytotox, TRPML1 inh, TRPML1 agonist)
CC(C)NC1=C(Cl)C(=O)c2ccccc2C1=O	GLP1R cytotox 5.6µM
COC(=O)C1=C[C@@H](C(=O)OC)C2C3=C(C(=O)[C@@]2(C)NC(=O)c2ccccc2)[C@H](C)[C@@H]2C(=O)NC(=O)[C@@H]2[C@@H]3C1 (some centres not stated)	none (no result: GLP-1R inv ag, GLP-1R agonist, GLP1R cytotox)
CC(C)(C)n1ncc2c(=O)n(Cc3ccc(C#N)cc3F)cnc21	none (no result: GLP-1R inv ag, GLP-1R agonist, GLP1R cytotox)
CC(=O)c1cccc(NC(=O)c2noc3c2CCCC3)c1	none (no result: GLP-1R agonist)
Cc1cc2c(cc1S(=O)(=O)Nc1cccc(Cl)c1C)OCCN2C	GLP-1R inv ag 10µM (no result: GLP-1R agonist)
CCN(CC)CCCn1c2c(c(SCC(=O)Nc3ccc(C)c(F)c3)nc1=O)CCC2	GLP-1R inv ag 10µM
CC(C)(C)Cc1c(-c2ccc(C#N)cc2)nc2c(Cl)cc(C(F)(F)F)cn12	GLP-1R inv ag inconclusive, TRPML1 agonist 72.1
Cc1cc(C)c(S(C)(=O)=O)c(Oc2cccc(Cl)c2)n1	none
CN1CCN(c2ccc(S(=O)(=O)N3CCCCC3)cc2NC(=O)/C=C/c2ccc(Cl)c([N+](=O)[O-])c2)CC1	GLP-1R inv ag inconclusive, GLP1R cytotox 10µM
COc1ccc(Nc2ncccc2C(=O)Nc2ccccc2)cc1	GLP-1R inv ag inconclusive
CC(C)(C)OC(=O)N1CCC(c2c(C(=O)Nc3cccc(C(F)(F)F)c3)cnn2-c2ccc(F)cc2F)CC1	GLP-1R inv ag 5.01µM (no result: GLP-1R agonist)
O=[N+]([O-])c1cc(S(=O)(=O)C(F)(F)F)ccc1N1CCN(c2ccccc2)CC1	GLP-1R inv ag 5µM, GLP-1R agonist inconclusive
Cc1ccc(NC(=O)N2CCc3c([nH]c4ccccc34)C2c2ccccc2F)c(Cl)c1 (configuration not stated)	GLP-1R inv ag 10µM (no result: GLP-1R agonist)
CCCNc1nc(-c2ccccc2)c(C(=O)OCC)cc1C#N	GLP-1R inv ag inconclusive
COc1ccc(Br)cc1C(C[N+](=O)[O-])c1c(N)n(C)c(=O)n(C)c1=O (configuration not stated)	GLP-1R inv ag inconclusive, GLP1R cytotox 10µM
Cc1ccc(Cn2c(C(C)Nc3nc(-c4ccc(F)cc4)cs3)nc3cc(C(F)(F)F)ccc32)cc1 (configuration not stated)	GLP-1R inv ag 10µM
CCCCCCCCN1C(=O)[C@H](CC(=O)NCc2cccs2)C[C@@]2(C(=O)OC)CC(C)(C)CC=C12	GLP-1R inv ag 8.9µM (no result: GLP-1R agonist, TRPML1 inh, TRPML1 agonist)
NC(=S)n1[nH]c(-c2ccc([N+](=O)[O-])cc2)c(N=Nc2ccc(Cl)cc2)c1=O	GLP-1R inv ag 10µM, GLP1R cytotox inconclusive
CCC(C)NC(=O)[C@H](CSCc1ccccc1)N1Cc2ccccc2C1=O (some centres not stated)	GLP-1R inv ag 11µM
CCOc1ccc(Nc2sc(C(=O)c3ccc4c(c3)OCO4)c(N)c2S(=O)(=O)c2ccc(C)cc2)cc1	none
O=C(NNc1ccc(C2CCCCC2)cc1)C(O)(c1ccccc1)c1cccs1 (configuration not stated)	GLP1R cytotox inconclusive
O=C(COc1cccc(Cl)c1)N1CCC(c2nc3ccccc3s2)CC1	GLP-1R inv ag inconclusive (no result: GLP-1R agonist)
CC1=C/C(=N\NC(=S)Nc2cccnc2)CC(C)(C)C1	GLP-1R inv ag 3.98µM, GLP1R cytotox 1µM
O=C(OCCN1C(=O)c2cccc3c(N4CCOCC4)ccc(c23)C1=O)c1ccc(Cl)cc1Cl	GLP-1R inv ag 1.3µM
CN1CCC(N(C)C(=O)c2ccc(Cl)c(S(=O)(=O)N(C)c3ccc(Cl)cc3)c2)CC1	GLP-1R inv ag 11.2µM
COCC(=O)N/N=C\c1ccc(OC/C=C/c2ccccc2)c(OC)c1	GLP-1R inv ag inconclusive, GLP1R cytotox inconclusive
O=C(NCc1ccccc1CN1CCCC1)c1ccc(S(=O)(=O)Nc2ccccc2F)cc1	none
COCCNC(=S)N/N=C(\C)c1ccc(Cl)c(Cl)c1Cl	GLP-1R inv ag inconclusive, GLP1R cytotox 3.5µM
COc1ccc(NC(=O)CSc2nnc(-c3ccccc3Cl)n2Cc2ccco2)c(OC)c1	GLP-1R inv ag 7.1µM
COC(=O)N/N=C/c1ccc(-c2ccc(C)c(Cl)c2)o1	none
CCCS(=O)(=O)NCCc1csc2nc(-c3ccc(OC)cc3)nn12	none (no result: GLP-1R agonist)
CN(C)c1ccc(/C=C/c2c3ccccc3cc[n+]2[O-])cc1	none (no result: GLP-1R inv ag, GLP-1R agonist, GLP1R cytotox, TRPML1 inh)
COc1ccc(OC)c(-c2nn(-c3ccccc3)cc2C(=O)N2CCc3ccccc3C2)c1	GLP-1R inv ag 13µM
CCOC(=O)c1c(NC(=O)CSc2cn(CCNC(=O)c3ccc(OC)c(OC)c3)c3ccccc23)sc2c1CCCC2	none
O=C(CCl)N(C1CCCC1)C1CCS(=O)(=O)C1 (configuration not stated)	GLP-1R inv ag 4.47µM
O=[N+]([O-])c1ccc(O/N=[N+](\[O-])N2CCCC2)c([N+](=O)[O-])c1	none (no result: GLP-1R inv ag, GLP-1R agonist, GLP1R cytotox)
CCCCCn1c(C)c2c(OCC)cccc(=O)c2c1C	GLP-1R inv ag 10µM
Cc1ccc(Cl)cc1N1CCN(C(=O)C2CCCN(Cc3nc(-c4cccc(Cl)c4)oc3C)C2)CC1 (configuration not stated)	GLP-1R inv ag 3.98µM (no result: GLP-1R agonist)
Nc1nonc1-n1nnc(C(=O)N/N=C/c2c(Cl)cccc2Cl)c1CSC1=NCCS1	none
CCOC(=O)c1c(-c2ccccc2)csc1NC(=S)NC	GLP1R cytotox inconclusive
O=[N+]([O-])c1cccc(-c2nc(-c3cccs3)c(-c3cccs3)[nH]2)c1	GLP-1R inv ag 2.51µM
COc1ccc(/C=N/NC(=O)c2cccnc2)cc1CN1CCCc2ccccc21	GLP-1R inv ag 10µM
O=C(c1ccc2c(=O)n3c(nc2c1)CCCCC3)N1CCN(c2ccc(F)cc2)CC1	GLP-1R inv ag 5µM
COc1ccc(-c2n[nH]c3c2C(c2ccc(Cl)cc2Cl)NC3=O)cc1 (configuration not stated)	none
O=C(Oc1cccc(/C=N/Nc2nc(Nc3ccccc3)nc(N3CCOCC3)n2)c1)c1ccco1	GLP-1R inv ag 1.8µM
Cc1cc(C)c2c(=O)c3c(oc2c1)C(=O)N(Cc1ccc(F)cc1)C3c1cccc(O)c1 (configuration not stated)	GLP-1R inv ag inconclusive (no result: GLP-1R agonist)
CN(C)c1ccc(/C=C/c2ccc3c4ccccc4ccc3[n+]2-c2ccccc2)cc1	GLP-1R inv ag inconclusive, GLP1R cytotox 7.94µM
Cc1ccc(S(=O)(=O)N2CCN(c3nc(-n4cccn4)nc4ccccc34)CC2)cc1	none (no result: GLP-1R inv ag, GLP-1R agonist, GLP1R cytotox, TRPML1 inh)
Cc1ccc(S(=O)(=O)N2[C@@H](c3ccc(C(C)C)cc3)C(C(=O)O)=C[C@H]2C(C)(C)C)cc1	GLP-1R inv ag 10µM
CC1CN(c2ccc([N+](=O)[O-])c(NCCOc3ccc(Cl)cc3)c2)CC(C)N1 (configuration not stated)	GLP-1R inv ag 10µM
COc1cccc(C2=C(C(C)=O)Sc3nnc(C4CCCCC4)n3N2C(C)=O)c1	none (no result: GLP-1R agonist)

Bioassay records: PubChem BioAssay, National Center for Advancing Translational Sciences (NCATS)
